Measured values from PubChem BioAssay.
“And” between values parts separate entries of the source, which are not always exact repeats. Equal entries are not always repeated. The source made the active and inactive calls.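 The calls were made as follows, unless noted: active = compounds whose cell count with miR-34 switched on is under 0.7 times the count with it off; inactive = the rest.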

What was measured:
[1] = differential killing of epithelial or mesenchymal cells, primary screen, imaging, PC-3E GFP, TEM4-18 mCherry, co-culture (AID 1345086;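 active = compounds killing one labelled cell type while sparing the other, by normalised counts and ratio limits, not self-fluorescent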;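 as to all read-outs here: cells exposed to compound for 72 h before imaging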;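 as to red/green cell ratio (normalised): normalised mesenchymal count divided by normalised epithelial count so high means epithelial killing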); conditions: imaging cell counts, at 1 µM; for red/green cell ratio (normalised): actives lie on both sides, counts scaled to control wells, 1 = unselective
[2] = sensitizers of A549 cells to miR-34 induction, primary screen, imaging, A549 dox-inducible miR-34, nuclei and caspase counts (AID 1347080); conditions: A549 miR-34 inducible, Hoechst nuclei count, 48 h
[3] = measured here: epithelial PC-3E GFP cell survival
[4] = measured here: mesenchymal TEM4-18 mCherry cell survival
[5] = stronger effect = lower value, cell number ratio, induced over uninduced
[6] = measured here: relative caspase fold change +Dox/-Dox
[7] = measured here: total cells with miR-34 induction, stronger effect = lower value
[8] = measured here: total cells without miR-34 induction

Row | Structure (SMILES) | red/green cell ratio (normalised) [1] | normalised cell number [1, 3] | normalised cell number [1, 4] | fold change [2, 5] | fold change [2, 6] | cell count [2, 7] | cell count [2, 8]
1 | CC(C)(CO)C(O)C(=O)NCCC(=O)NCCSSCCNC(=O)CCNC(=O)C(O)C(C)(C)CO (centres undefined) | 0.97 (inactive) | 0.82 | 0.8 | 0.968 (inactive) | 0.786 | 8560 | 8840
2 | CC1(C)C2CCC1(CS(=O)(=O)O)C(=O)/C2=C\c1ccc(/C=C2\C(=O)C3(CS(=O)(=O)O)CCC2C3(C)C)cc1 | 0.78 (inactive) | 1.44 | 1.12 | 0.905 (inactive) | 1.03 | 8090 | 8940
3 | OC[C@@H](O)[C@H](O)[C@@H](O)[C@H](O)CO | 1.12 (inactive) | 0.97 | 1.08 | 0.853 (inactive) | 0.862 | 7670 | 9000
4 | CC1(C)S[C@@H]2[C@H](NC(=O)[C@H](C(=O)O)c3cccs3)C(=O)N2[C@H]1C(=O)O | 0.96 (inactive) | 1.05 | 1.01 | 0.949 (inactive) | 0.673 | 9210 | 9700
5 | CC(=O)OCC(=O)[C@@]1(O)[C@@H](C)CC2C3CCC4=CC(=O)C=C[C@]4(C)[C@@]3(F)[C@@H](O)C[C@@]21C (some centres undefined) | 0.93 (inactive) | 1.21 | 1.13 | 0.963 (inactive) | 0.848 | 6280 | 6520
6 | NCCCC(N)C(=O)O (centres undefined) | 1.03 (inactive) | 0.99 | 1.02 | 0.906 (inactive) | 0.95 | 8560 | 9450
7 | C=C(C)C1CC=C(C)CC1 (centres undefined) | 0.93 (inactive) | 1.03 | 0.96 | 0.884 (inactive) | 1.07 | 8150 | 9220
8 | CC12CCC3c4ccc(O)cc4CCC3C1C[C@H](O)[C@@H]2O (some centres undefined) | 0.97 (inactive) | 0.91 | 0.89 | 0.999 (inactive) | 0.736 | 8330 | 8350
9 | CO/N=C(/C(=O)N[C@@H]1C(=O)N2C(C(=O)OCSC(=O)c3ccco3)=CCS[C@H]12)c1csc(N)n1 | 0.72 (inactive) | 1.31 | 0.94 | 0.907 (inactive) | 0.846 | 8470 | 9350
10 | N[C@@H](CO)c1ccccc1 | 0.91 (inactive) | 0.97 | 0.88 | 0.995 (inactive) | 0.434 | 5440 | 5460
11 | Cc1cc(CC(C)CC(C)(C)C)n(O)c(=O)c1 (centres undefined) (tested in a mixture with another compound) | 0.92 (inactive) | 1.04 | 0.95 | 1.25 (inactive) and 1.02 (inactive) | 0.741 and 0.825 | 2940 and 2820 | 2360 and 2770
12 | CCCC[C@@H](CC)COC(=O)C(C#N)=C(c1ccccc1)c1ccccc1 | 0.92 (inactive) | 1.19 | 1.09 | 0.897 (inactive) | 0.819 | 8030 | 8950
